tim10-1 inh: growth inhibitors of tim10-1 mutant yeast; 330,000 compounds, 2.2% hits; S. cerevisiae tim10-1 ts strain growth, BacTiter-Glo, 24 h; AID 463190; inhibition, % at 20 µM;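 active means inhibition of at least 40%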;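 further: mutant grown at 25 °C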
PfHsp90 set2: inhibits growth of yeast expressing Plasmodium falciparum Hsp90; S. cerevisiae expressing PfHsp90, BacTiter-Glo ATP, 48 h; yeast lacking PDR1 and PDR3 efflux regulators; inhibition, % at 9.4 µM; 310,000 compounds, 0.32% hits;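 active means every replicate shows inhibition above about 80%, whatever the replicate mean, limit read from the data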
V-ATPase pH: alters yeast V-ATPase proton transport; S. cerevisiae, pHLuorin cytosolic pH fluorescence; response, % at 10 µM; 350,000 compounds, 0.37% hits; AID 504577; in the data active means response mostly above about 7.3%, no sharp cut-off; inactive means mostly below about 5.4%; further: actives read high
tim23-1 inh: inhibits growth of tim23-1 mutant yeast. S. cerevisiae tim23-1 growth, BacTiter-Glo luminescence, 24 h. inhibition, % at 20 µM. 330,000 compounds, 1.3% hits;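 active means growth inhibition of the mutant yeast at or above 50%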;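 further: temperature-sensitive mutant grown at 25 °C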
SKKanGAS inh: SKKanGAS growth inhibition. S. pyogenes SKKanGAS, kanamycin growth, BacTiter-Glo, 6 h. inhibition, % at 7.5 µM. 300,000 compounds, 1.3% hits;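 active means mean replicate score, as percent of positive control median, at least 50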;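 further: strain carries kanamycin resistance gene driven by streptokinase promoter and grows in 40 µg/ml kanamycin; loss of luminescence reflects streptokinase promoter inhibition or plain growth inhibition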
TIM10 inh: growth inhibitors of TIM10 yeast strain | 330,000 compounds, 1.4% hits | AID 463195 | inhibition, % at 10 µM | S. cerevisiae TIM10 strain growth, BacTiter-Glo luminescence, 24 h;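 active means inhibition of 40% or more at the single tested concentration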;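 further: wild-type TIM10 isogenic control strain grown at permissive 25 °C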
tim10-1 confirm: tim10-1 yeast growth inhibition, confirmed | S. cerevisiae tim10-1 ts strain growth, BacTiter-Glo, 24 h | 7,400 compounds, 56% hits | AID 463213 | inhibition, % at 20 µM | shares compounds with tim10-1 inh;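 active means inhibition of yeast growth at or above a set limit in either of two repeat tests at 20 µM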;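 further: tim10-1 mutant grown at permissive 25 °C to find synthetic lethal compounds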
TIM10 conf: TIM10 yeast growth inhibition, confirmed; shares compounds with TIM10 inh; S. cerevisiae tim10 strain growth, BacTiter-Glo luminescence, 24 h; inhibition, % at 10 µM; 4,600 compounds, 63% hits; AID 463215;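 active means inhibition of yeast growth at or above a set limit in either of two replicates at 10 µM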; further: this counterscreen used the strain with wild-type TIM10
Hits are given with their value; - = inactive; . = not tested or not shown. Rows were chosen to be rich in hits. Some 4.6% of all compounds tested hit in one or more screens of this group.

SMILES | tim10-1 inh | PfHsp90 set2 | V-ATPase pH | tim23-1 inh | SKKanGAS inh | TIM10 inh | tim10-1 confirm | TIM10 conf
CCOC(=O)c1ccc(Nc2ncnc3c2cnn3C)cc1 | - | - | - | - | - | - | . | .
CCN(CC)C(=O)C1=C(C)N(Cc2ccc(OC)cc2)C(=O)C(CC(=O)NC(c2ccccc2)c2ccccc2)C1 (stereo not drawn) | . | . | - | . | . | . | . | .
CCCC1CC(C)(c2csc(Nc3ccc(OCC)cc3)n2)OC1=O (stereo not drawn) | 40.4 | - | - | - | - | 48.3 | - | 46.1
Cc1ccc(S(=O)(=O)NCc2ccccc2)cc1C(=O)N1CCN(S(=O)(=O)c2ccccc2)CC1 | - | . | - | - | . | - | . | .
CCCCCCOc1ccc(-c2ccc(C#N)cn2)cc1 | - | - | - | - | - | - | . | .
CC1=NOC(=O)/C1=C\c1ccc(-c2ccc(Cl)c(C(=O)O)c2)o1 | - | - | - | - | - | - | . | .
N/C(=N\OC(=O)COc1ccc2ccccc2c1Br)c1cccnc1 | - | . | . | - | - | - | . | .
CC1(C)CC(c2nc(-c3ccc(Br)cc3)cs2)CCS1 (stereo not drawn) | - | - | - | - | - | - | . | .
O=C(O)c1cc(N2C(=O)C3CC=CCC3C2=O)ccc1NCc1cccnc1 (stereo not drawn) | - | - | - | - | - | - | . | .
O=C(c1cccnc1)N1CCN(Cc2cccc(F)c2)CC1 | - | - | - | - | - | - | . | .
CC(/C=C1\SC(=S)N(CCC(=O)Nc2nc(C)cs2)C1=O)=C\c1ccccc1 | - | - | - | - | - | - | . | .
Cc1ccccc1C(=O)Nc1scc(-c2ccc(Br)cc2)c1C(=O)O | - | - | - | - | 85.8 | 52.9 | . | 42.3
CCc1ccc(OCC(=O)O/N=C(\N)Cc2ccc([N+](=O)[O-])cc2)cc1 | 57.1 | - | - | - | - | 59.7 | 72.8 | 41.2
Cc1ccc(NC(=S)NNC(=O)C2CC2c2ccc(C)cc2)cc1 (stereo not drawn) | 41 | - | - | - | - | 40 | - | -
COc1ccccc1CNCC(O)(c1ccc(Cl)cc1)c1ccc(Cl)cc1 | 46 | . | - | - | - | 52 | - | 44
CC(O)[C@@]1(O)CC[C@H]2[C@@H]3CC[C@H]4C[C@@H](O)CC[C@]4(C)C3=CC[C@@]21C (stereo partly drawn) | - | - | - | - | - | - | . | .
NC(=S)N/N=C/c1coc2ccc(O)cc2c1=O | - | - | - | - | - | - | . | .
Cn1cnc(C(=O)NCc2ccccc2)c1C(=O)NCc1ccccc1 | - | - | - | - | . | - | . | .
O=c1[nH][nH]c(-c2ccccc2)c1C=Nc1ccc(OC(F)(F)F)cc1 | 42 | . | - | - | - | 41 | 37 | 37
CN1CCN(c2ccccc2NC(=O)c2ccc(-c3ccc(Cl)cc3Cl)o2)CC1 | 56 | - | - | - | - | 46 | 55 | 48
Cc1ccc(N2C(=O)CC(Sc3nc4ccccc4o3)C2=O)cc1Cl (stereo not drawn) | 59 | . | - | - | - | 50 | 43 | 34
COc1cc(C(C(=O)NC2CCCCC2)N(CCN2CCOCC2)C(=O)C2COc3ccccc3O2)cc(OC)c1OC (stereo not drawn) | - | - | - | - | - | - | . | .
O=C(CCl)c1ccc2c(c1)CCN2C(=O)C1CCCCC1 | 62 | . | - | - | - | 76 | 36 | 65
O=C(O)COc1ccccc1/C=N/NC(=O)CSc1nc2ccccc2n1Cc1ccc(Cl)cc1 | - | - | - | - | - | - | . | .
Fc1ccc(-c2cc3nc4c(c(N5CCOCC5)n3n2)CCCC4)cc1 | - | - | - | - | - | - | . | .
Cc1cc2c3c(c1)C1(SCC(=O)N1c1ccc(F)cc1)C(=O)N3C(C)(C)CC2C (stereo not drawn) | 48 | - | - | - | - | 42 | 40 | 41
C[C@@H]1CN([C@@H](C)CO)C(=O)CCCn2nncc2CO[C@@H]1CN(C)C(=O)Nc1ccnc(N2CCOCC2)c1 | . | . | - | . | . | . | . | .
O=C(N/N=C/C(Cl)=C\c1ccccc1)c1ccco1 | - | - | - | - | - | - | . | .
CCc1cccc(C)c1NC(=S)NCc1ccc2[nH]c(C)cc2c1 | 51 | - | - | - | - | 48 | - | 37
NC(=O)/C(=N\OC(=O)c1ccco1)c1nc(-c2ccc(Br)cc2)cs1 | 43 | - | - | - | - | 46 | 40 | 43
